FLuc counter: inhibits or activates purified firefly luciferase, miR-21 counter-screen; P08659; purified FLuc, Km substrates, luminescence inhibition; Potency, µM (highest dose often 57.5 µM), for inactives: at the highest dose activity change, negative = inhibition, actives largely listed as inhibitors; 360,000 tested, 6.9% active; AID 588342;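 further: plate controls were vehicle for no effect and reference inhibitor for full effect; nearly all actives have a fitted effect of over 55% in size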
Target sequence (P08659 whole entry, looked up): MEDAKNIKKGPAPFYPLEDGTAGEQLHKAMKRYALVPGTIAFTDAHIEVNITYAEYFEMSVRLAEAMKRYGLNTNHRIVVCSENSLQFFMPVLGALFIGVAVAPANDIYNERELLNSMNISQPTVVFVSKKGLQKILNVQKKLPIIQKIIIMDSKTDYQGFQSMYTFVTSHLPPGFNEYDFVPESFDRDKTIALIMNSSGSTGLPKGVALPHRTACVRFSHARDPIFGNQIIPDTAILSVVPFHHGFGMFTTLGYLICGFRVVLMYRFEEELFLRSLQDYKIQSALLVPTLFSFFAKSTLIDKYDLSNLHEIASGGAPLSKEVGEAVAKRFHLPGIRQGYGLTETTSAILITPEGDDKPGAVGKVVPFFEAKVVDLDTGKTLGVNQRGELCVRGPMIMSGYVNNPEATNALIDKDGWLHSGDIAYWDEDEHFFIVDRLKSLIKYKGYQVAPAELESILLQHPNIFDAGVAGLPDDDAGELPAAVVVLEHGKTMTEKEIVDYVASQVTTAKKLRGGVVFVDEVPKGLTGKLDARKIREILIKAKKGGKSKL
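Purified P. pyralis luciferase (10nM final) with 10uM D-luciferin and 10uM ATP (Km levels) in 50mM Tris acetate pH 7.5, 10mM Mg acetate, 0.01% Tween-20, 0.05% BSA; qHTS 6-point titration, ~60 µM downward; luminescence read.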
ELG1 genotoxic: induces genotoxicity in HEK293T cells with luciferase-tagged ELG1; 330,000 tested, 1.3% active; HEK293T ELG1-luciferase reporter, luminescence, 16 h; Potency, µM (doses to about 46 µM), inactives show top-dose activity change, positive = activation, most hits filed as activators; further: % of control where 0% means no effect; nearly all actives have a fitted effect of over 60% in size
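Quantitative HTS format in 1536-well plates. HEK293T ELG1-luciferase reporter cells receive test compound and are incubated 16 hr at 37 °C, 5% CO2; ONE-Glo added, 30 min room temperature, then luminescence read.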
NPC1 promoter act: activates the NPC1 promoter; AID 485313; Huh7 NPC1 promoter luciferase reporter, 24 h; 320,000 tested, 2.4% active; Potency, µM (highest dose often 9.22 µM), for the others: top-dose activation, hits mostly activators; further: % of control where 0% means no effect; nearly all actives have a fitted effect of over 60% in size
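Stably transfected Huh7 (NPC1 promoter→luciferase), 1500 cells/well in Opti-MEM + 10% FBS, 2 h settle, then compound 24 h at 37 °C. Luminescence after 10 min with Amplite reagent.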
ELG1 DNA repair: blocks ELG1-dependent DNA repair in HEK293T cells | Potency, µM (highest dose often 46.1 µM), for the others: at the highest dose activity change, negative = inhibition, actives largely listed as inhibitors | 330,000 tested, 2.3% active | HEK293T ELG1-luciferase reporter, luminescence, 16 h; DNA damage induced by 5-fluorouridine; further: on the % scale 0 is the no-effect control and ±100 the full control effect; nearly all actives have a fitted effect of over 55% in size
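Overnight (16 hr) co-exposure of 2,000 cells/well to 5-fluorouridine and compound at 37 °C preceded detection. Luciferase was quantified via ONE-Glo luminescence; loss of signal denotes inhibition.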
Rab9 prom act: activates the Rab9 promoter; Huh7 Rab9 promoter-luciferase reporter, luminescence, 24 h; Potency, µM (titrated, usually from 9.22 µM), without a hit: top-dose activation, negative = inhibition, most hits filed as activators; 320,000 tested, 2.8% active; further: % of control where 0% means no effect; nearly all actives have a fitted effect of over 60% in size
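Huh7 reporter line, Rab9 promoter upstream of luciferase. Compound exposure 24 h at 37 °C in reduced-serum medium with 10% FBS. Read-out: luminescence.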
SMN2 splice up: enhancers of SMN2 splice variant expression; HEK293 SMN2-luciferase splicing reporter, luminescence, 30-36 h; Potency, µM (top dose mostly 46.1 µM), for the others: at the highest dose activity change, positive = activation, hits mostly activators; 210,000 tested, 2.8% active; AID 1458; further: % of control where 0% means no effect; nearly all actives have a fitted effect of over 55% in size
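HEK293 cells carry an SMN2 minigene-luciferase reporter in which exon 7 inclusion puts luciferase in frame. Cells were seeded at 2000 cells/well, attached for 10-12 hours, then exposed to compounds for 30-36 hours at 37C before ONE-Glo luminescence.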
* hit, by the source's call; ? = inconclusive; · = no result shown; [ ] = dose if it differs, or a comment. The list is not random: actives were taken first. Their share in the collection is about 9.2%. The call rests on the fitted dose curve; in most records, active means well fitted curve in the direction sought with a large enough effect; inconclusive means small, poorly fitted or top-dose-only effect, or another doubt; inactive means no such curve, though single readings can be large; an effect the other way counts as inactive or inconclusive. Potency means the concentration at half of the fitted maximal effect.

SMILES	FLuc counter	ELG1 genotoxic	NPC1 promoter act	ELG1 DNA repair	Rab9 prom act	SMN2 splice up
COc1ccc(-c2cc(C(=O)NC3CCCC3)c3ccccc3n2)cc1	6.7µM*	-3%	14%	-16%	6%	·
CCc1ccc(NC(=O)COc2ccc3c(c2)OCO3)cc1	27µM*	?	27%	?	14%	·
O=C(c1ccc2c(=O)n(-c3ccccc3)c(=S)[nH]c2c1)N1CCCCC1	-1%	-5%	-26%	3.3µM*	-24%	-69%
O=C(Nc1ccc(Cl)cc1)Nc1nc(-c2ccccc2O)cs1	-5%	0%	-2%	?	2%	·
N#CC(=C1CCCC1)c1nc(-c2ccccc2)cs1	1.3µM*	?	3.2µM*	?	?	16µM*
COc1ccc(C2CC(c3ccccc3)=NN2c2ccc(N)cc2)cc1 (stereo not given)	9.5µM*	13%	-5%	-22%	4%	8%
Oc1ccc(/C=C/c2ccc3ccccc3n2)cc1	0.13µM*	0.26µM*	?	?	?	2.8µM*
Nc1ccc(C(=O)Oc2ccc([N+](=O)[O-])cc2)cc1	3.4µM*	?	5%	?	14%	·
O=C1/C(=C/c2cccnc2)Oc2cc(OS(=O)(=O)c3ccccc3)ccc21	?	?	8%	0%	10%	0%
COc1ccc(/C=C/C(=O)Nc2cccc(F)c2)cc1S(=O)(=O)N1CCOCC1	-15%	-15%	-12%	21µM*	-6%	-45%
COc1ccccc1N1CCN(CCN2C(=O)C3CCCN3C2=O)CC1 (stereo not given)	0%	-1%	0%	23%	-1%	·
CCCc1cc2c(=O)c(-c3ccc4c(c3)OCCO4)c(C)oc2cc1OS(C)(=O)=O	-7%	-9%	-1%	13µM*	2%	-74%
COc1ccc(O)c(C(=O)c2cc(SCC(=O)O)c3nc4sc5c(c4c(=O)n3c2)CCCC5)c1	6.7µM*	4%	2%	8%	-3%	·
Cn1cccc1C(=O)N1CCC2(CCCN(c3cccc(-c4ccccc4)c3)C2)CC1	·	·	·	·	·	-32%
COc1cc(C(=O)COC(=O)c2ccc([N+](=O)[O-])o2)cc(OC)c1OC	·	0%	·	3%	·	·
O=C(O)CCC/C=C\C[C@@H]1C(/C=C/[C@@H](O)COc2cccc(C(F)(F)F)c2)[C@@H](O)C[C@@H]1O (stereo not given in full)	·	·	·	·	·	3%
COc1ccc(COc2ccc3ccc(=O)oc3c2)cc1	11µM*	?	4µM*	?	2.8µM*	·
Cc1nc(COc2ccccc2Cl)sc1-c1ccnc(N)n1	11µM*	3%	2%	18%	16%	·
O=C(CN1C(=O)/C(=C\C=C\c2ccccc2)SC1=S)Nc1ccc(F)cc1	-6%	4%	0%	?	1%	4.5µM*
NS(=O)(=O)c1ccc(CCNCc2cccnc2)cc1	5%	-4%	1%	11%	-3%	·
COc1cc(/C=N/NC(=O)c2ccc3nc[nH]c3c2)ccc1O	?	-1%	-6%	-10%	-9%	·
CCOc1cc2sc(N3CCC(C(=O)Nc4ccc(C)cc4C)CC3)nc2cc1Br	15µM*	·	·	·	·	?
COc1ccc(-n2nc(C(=O)NCC(=O)N3CCC(C)CC3)c3ccccc3c2=O)cc1	2.1µM*	5%	?	?	?	·
O=C(O)c1ccccc1OCc1ccccc1Br	-14%	-4%	-1%	9%	-1%	10%
CCC(=O)c1ccc(OCCSc2ncccn2)cc1	19µM*	3.7µM*	4µM*	?	2µM*	7.9µM*
SMILES	FLuc counter	ELG1 genotoxic	NPC1 promoter act	ELG1 DNA repair	Rab9 prom act	SMN2 splice up
COc1ccc2nc(SCC(=O)Nc3ccc4c(c3)OCCO4)[nH]c2c1	13µM*	?	2%	?	15%	-13%
COc1ccc(S(=O)(=O)N(C)c2ccc(C(=O)NCc3ccco3)cc2)cc1OC	-1%	0%	1%	-11%	3%	·
Cc1cc(-n2c(C)nc3ccccc3c2=O)ccc1NC(=O)c1cccc([N+](=O)[O-])c1	0%	·	·	·	·	·
O=C(N/N=C/c1ccc2nccnc2c1)c1ccccc1O	0.27µM*	3%	?	?	?	·
CCOc1ccccc1N1CC(c2nc3ccccc3n2CCCOc2ccccc2OC)CC1=O (stereo not given)	17µM*	·	·	·	·	23%
CCn1c(=O)c(C(=O)Nc2cnccn2)c(O)c2ccccc21	0%	-2%	6%	2%	4%	1%
CC(=O)c1c(C)[nH]c(C(=O)NCCC2=CCCCC2)c1C	12µM*	9.2µM*	3.5µM*	?	?	?
Cc1nn(Cc2ccccc2Cl)c2sc(C(=O)NC(C)(C)C)cc12	2%	3%	4%	3%	-19%	-38%
Cc1ccc(Nc2c(-c3ccccc3O)nc3ccc(Br)cn23)cc1	-7%	·	·	·	·	6%
Cc1ccc(NC(=O)c2ccc3c(c2)OCO3)cc1Cl	2.7µM*	?	0.56µM*	?	0.79µM*	·
CCNc1ncc2nc(CCc3ccccc3)c(=O)n(-c3ccccc3)c2n1	·	·	·	·	·	-28%
O=C(Cn1ncc(Cl)c(Cl)c1=O)NCC1CCCCC1	?	-17%	-17%	18µM*	-43%	-100%
CCOC(=O)c1cc2c(=O)n3ccccc3nc2n(CCCOC)c1=NC(=O)c1cc2ccccc2o1	-3%	·	·	·	·	-2%
Cc1cccc2cc3ccc4ccccc4c3cc12	·	·	·	·	·	-5%[9.22 µM]
CC1CCc2c(sc(NC(=O)C3=COCCO3)c2C(N)=O)C1 (stereo not given)	0.76µM*	?	2.5µM*	?	1.6µM*	·
Cc1cc(C)cc(-n2ccn(CC(=O)c3ccc(F)cc3)c(=O)c2=O)c1	1%	·	·	·	·	·
CCC(=O)N1CCc2cc(S(=O)(=O)NC(C(=O)NCCc3ccc(OC)c(OC)c3)C(C)C)ccc21 (stereo not given)	-10%	·	·	·	·	6%
Cc1cc(Cl)c(S(=O)(=O)N2CCN(c3ccc(F)cc3)CC2)cc1OCC(=O)NC1CCCCC1	5%	-17%	-29%	8.2µM*	-23%	-78%
CCOc1ccc(NC(=O)c2cccs2)c([N+](=O)[O-])c1	?	?	?	?	1.6µM*	7.1µM*
O=C(Nc1ccc(F)cc1)c1c(Cl)nc2ccccn12	?	?	19%	?	24%	?

Source: PubChem (National Center for Advancing Translational Sciences (NCATS))
